Measured values as given in PubChem BioAssay (NCATS).
Results filed as inconclusive are left out. Entries that show only a call come without a potency. Unmarked numbers belong to inactive results. Calls of active or inactive are those of the source. Calls come from the whole dose curve; as a rule, active = well fitted inhibition curve with a large enough effect; inconclusive = small, poorly fitted or top-dose-only effect; inactive = flat fitted curve, though single readings scatter. *1 amine or outer side, *2 acyl side, *3 side chain or, on linkers, in order; H or OH if unused. Where a SMILES comes first, the peptide text is derived from it. [ ]: non-standard residue; d: D form. The star is where a group is joined. ξ: configuration not given here. X9 = CCC(C)(N*)C(=O)C1CC[C@@H](C(=O)N[C@@H](Cc2ccccc2)C(=O)NCC(=O)O)N1; X8 = O=C([C@@H]1CC(O)CN1[*:1])[*:2]; aIle = CC[C@@H](C)[C@H](N)C(=O)O; Thr(3ξ) = CC(O)[C@H](N)C(=O)O; ξIva = CCC(C)(N)C(=O)O; Aib = CC(C)(N)C(=O)O

Test: P-glycoprotein substrates identified in KB-8-5-11 adenocarcinoma cell line, qHTS therapeutic library screen (AID 1346987); note: nearly all actives have a fitted effect of over 65% in size
Settings: KB-8-5-11 (P-gp overexpressing) viability, CellTiter-Glo, 72 h; series mostly up to 44.5 µM
Method in brief: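 P-gp-mediated resistance screen: KB-8-5-11 cells treated 72 h with compounds in dose-response. CellTiter-Glo viability.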

Row | Structure (SMILES) | Potency | outcome | activity change, negative = cytotoxicity
1 | CC(C)(O)C1CC=C(C(=O)OC[C@H]2O[C@@H](OC(=O)C3=CCC(C(C)(C)O)CC3)[C@H](O)[C@@H](O)[C@@H]2O)CC1 (stereo partly drawn) | inactive |  | 
2 | C=C1CCC2C(C)(C(=O)O)CCCC2(C)C1CC/C(C)=C\CO (stereo not drawn) | inactive |  | 
3 | C[C@@H]1CC[C@]2(C(=O)O[C@@H]3O[C@H](CO[C@@H]4O[C@H](CO)[C@@H](O)[C@H](O)[C@H]4O)[C@@H](O)[C@H](O)[C@H]3O)CC[C@]3(C)C(=CCC4[C@@]5(C)CC[C@H](O)[C@](C)(C(=O)O)C5CC[C@]43C)[C@@H]2[C@]1(C)O (stereo partly drawn) |  | inactive [at 9.29 µM] | 
4 | COc1cc(/C=C/C(=O)O)ccc1O[C@@H]1O[C@H](CO)[C@@H](O)[C@H](O)[C@H]1O[C@@H]1OC[C@](O)(CO)[C@H]1O | inactive |  | 
5 | CC1=C2C[C@H]3OC(=O)[C@H](O)[C@@]4(O)[C@@H](C)[C@@H](O)[C@H](O)C([C@@]2(C)[C@H](O)[C@@H](O)C1)[C@@]34C (stereo partly drawn) | inactive |  | 
6 | OC[C@H]1O[C@@H](OCCc2ccccc2)[C@H](O[C@@H]2OC[C@@H](O)[C@H](O)[C@H]2O)[C@@H](O)[C@@H]1O | inactive |  | 
7 | CC1CCC2C(C)(C)C(O)C(O)CC2(C)C12Cc1c(O)cc(CO)c(C=O)c1O2 (stereo not drawn) | inactive |  | 
8 | CSCC1OC(n2cnc3c(=O)[nH]cnc32)C(O)C1O (stereo not drawn) | inactive |  | 
9 | CC1CCC2(C(=O)O)CCC3(C)C(=CCC4C5(C)CCC(O)C(C)(C(=O)O)C5CCC43C)C2C1(C)O (stereo not drawn) | inactive |  | 
10 | c1cc(-c2cc(C3CCNCC3)[nH]n2)ccn1 | inactive |  | 
11 | Fc1ccccc1-c1nc2ccn(Cc3ccc(-c4ccc(C(F)(F)F)cc4C(F)(F)F)nn3)cc-2n1 | inactive |  | 
12 | C=CC(C)(CC/C=C(\C)C(=O)OC)OC1OC(COC(=O)CC(C)(O)CC(=O)O)C(O)C(O)C1O (stereo not drawn) | inactive |  | 
13 | CCCO[C@@H]1O[C@H](CO)[C@@H](O)[C@H](O)[C@H]1O[C@@H]1OC[C@@H](O)[C@H](O)[C@H]1O | inactive |  | 
14 | CC[C@@H](C)[C@H](NC(=O)C(C)(C)NC(=O)[C@H](CCC(N)=O)NC(=O)C(C)(CC)NC(=O)[C@H](Cc1c[nH]c2ccccc12)NC(C)=O)C(=O)N[C@H](C(=O)NC(C)(C)C(=O)N[C@@H](CC(C)C)C(=O)NC(C)(C)C(=O)N1CCC[C@H]1C(=O)N[C@@H](CCC(N)=O)C(=O)NC(C)(C)C(=O)N1CC(O)C[C@H]1C(=O)NC(C)(CC)C(=O)C1CC[C@@H](C(=O)N[C@@H](Cc2ccccc2)C(=O)NCC(=O)O)N1)C(C)O (stereo partly drawn) (Ac-W[ξIva]Q[Aib][aIle][Thr(3ξ)][Aib]L[Aib]PQ[Aib][X8]-X9) |  |  | -19% [at 5.11 µM]
15 | CC1OC(O[C@H]2CC[C@@]3(C)C(CC[C@]4(C)C3CC=C3C5CC(C)(C)CC[C@]5(C(=O)OC5OC(CO)C(OC6OCC(OC7OCC(O)C(O)C7O)C(O)C6O)C(O)C5O)CC[C@]34C)C2(C)C)C(O)C(O)C1OC1OC(CO)C(O)C(OC2OC(CO)C(O)C(O)C2O)C1O (stereo partly drawn) |  | inactive [at 9.29 µM] | 
16 | O=C(OC(C(F)(F)F)C(F)(F)F)N1CCN(Cc2cccc(Oc3ccccc3)c2)CC1 | inactive |  | 
17 | CC(C)=CCC[C@](C)(O[C@@H]1O[C@H](CO)[C@@H](O)[C@H](O)[C@H]1O)[C@H]1CC[C@]2(C)[C@@H]1[C@H](O)CC1[C@@]3(C)CC[C@H](O)C(C)(C)C3[C@@H](O[C@@H]3O[C@H](CO)[C@@H](O)[C@H](O)[C@H]3O[C@@H]3O[C@@H](C)[C@H](O)[C@@H](O)[C@H]3O)C[C@]12C (stereo partly drawn) |  | inactive [at 9.29 µM] | 
18 | C/C=C1/C[N+](C)([O-])C2Cc3c([nH]c4ccccc34)C(=O)CC1C2C(=O)OC (stereo not drawn) | inactive |  | 
19 | C=C(C(=O)O)[C@@H]1CC[C@@]2(C)CC[C@@H](O)C(=C)C2C1 (stereo partly drawn) | inactive |  | 

Row | Structure (SMILES) | Potency | outcome | activity change, negative = cytotoxicity
20 | CC12CC(c3ccoc3)OC(=O)C1CCC1(C)C2CCC(O)C1(C)O (stereo not drawn) | inactive |  | 
21 | CC[C@H]1OC(=O)[C@H](C)[C@@H](O[C@H]2C[C@@](C)(OC)[C@@H](O)[C@H](C)O2)C(C)[C@@H](O[C@@H]2O[C@H](C)C[C@H](N(C)C)[C@H]2O)[C@](C)(O)C[C@@H](C)CN(C)[C@H](C)[C@@H](O)[C@]1(C)O (stereo partly drawn) | inactive |  | 
22 | COc1cc2c(c(OC)c1O)C(c1ccc(O)cc1)C1C(=O)OC3C(COC(=O)C1=C2)OC(CO)(OC1OC(COC(=O)/C=C/c2ccc(OC4OC(C)C(O)C(O)C4O)cc2)C(O)C(O)C1O)C3O (stereo not drawn) |  |  | 2.8% [at 9.29 µM]
23 | CC1(C)CC[C@]2(C(=O)O)CC[C@]3(C)C(=CCC4[C@@]5(C)C[C@H](O)[C@H](O[C@@H]6O[C@H](CO)[C@@H](O)[C@H](O)[C@H]6O)[C@@](C)(CO)C5[C@H](O)C[C@]43C)[C@@H]2C1 (stereo partly drawn) | inactive |  | 
24 | OCC1OC(Oc2cc(O)cc(/C=C/c3ccc(OC4OC(CO)C(O)C(O)C4O)cc3O)c2)C(O)C(O)C1O (stereo not drawn) | inactive |  | 
25 | CC(O)C1CCC2C3CCC4CC(OC5OC(C(=O)O)C(O)C(O)C5O)CCC4(C)C3CCC12C (stereo not drawn) | inactive |  | 
26 | C[C@H]1/C=C/C=C/C=C/C=C/C=C/[C@@H](O)[C@H](C(=O)O)[C@H](O)C[C@H](O)CCC[C@H](O)C[C@H](O)C[C@H](O)[C@@H](C)C(=O)O[C@@H]1C | inactive |  | 
27 | CC(=O)OCC(Cc1ccccc1)NC(=O)C(Cc1ccccc1)NC(=O)c1ccccc1 (stereo not drawn) | inactive |  | 
28 | CC(C)c1ccc2c(c1)C(O)CC1C(C)(CO)CCCC21C (stereo not drawn) | inactive |  | 
29 | COc1ccc(CC(=O)NCc2ccccc2-c2ccccc2C(=O)NCCc2cccnc2)cc1 | inactive |  | 
30 | CC1(C(=O)O)CCCC2(C)C3CCC4CC3(CCC12)CC4C(=O)O (stereo not drawn) | inactive |  | 
31 | COC(=O)C1=CO[C@@H](O[C@@H]2O[C@H](CO)[C@@H](O)[C@H](O)[C@H]2O)[C@H]2[C@@H]1[C@H](O)[C@H](O)[C@]2(C)O | inactive |  | 
32 | CC(=O)NC1CC(=O)C23C(=O)NC(Cc4c[nH]c5ccccc45)C2C(C)=C(C)C(O)C3/C=C/CC(C)/C=C(/C)C(O)C1O (stereo not drawn) | inactive |  | 
33 | CC(=O)O[C@@H]1C=C2[C@H](CC[C@@]3(C)[C@@]2(O)CC[C@H]2Cc4c([nH]c5ccccc45)[C@@]23C)O[C@@H]1C(C)(C)O | inactive |  | 
34 | Oc1ccc(CC2NCCc3cc(O)c(O)cc32)cc1 (stereo not drawn) | inactive |  | 
35 | CN(C)C(=O)C(O)C(Cc1ccccc1)NC(=O)c1cc2cc(Cl)ccc2[nH]1 (stereo not drawn) | inactive |  | 
36 | CC1=C(C(=O)OC2OC(COC3OC(CO)C(O)C(O)C3O)C(O)C(O)C2O)C(C)(C)CCC1 (stereo not drawn) | inactive |  | 
37 | O=C(NCC(=O)N1CCCC1)Nc1ccc2ccccc2c1 | inactive |  | 
38 | COc1cc(C[C@@]2(O)CO[C@@H](c3ccc(O[C@@H]4O[C@H](CO)[C@@H](O)[C@H](O)[C@H]4O)c(OC)c3)[C@H]2CO)ccc1O | inactive |  | 
